Results reported in PubChem BioAssay (NCI).
About 83,000 compounds went through this panel and 20% of them were active in at least one assay; those are over-represented in the sample as a whole.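 Values shown are percent growth following 48 h exposure of cells in 96-well plates to a single concentration of compound; below 10 was considered active.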 The source made the active and inactive calls.

Legend:
Test in all cases: NCI-60 one-dose screen, 48 h (100 = growth as untreated, 0 = no growth, -100 = all killed)
Settings in all cases: 10 µM unless noted
SR leukemia = test system: SR leukemia
RPMI-8226 leukemia = test system: RPMI-8226 leukemia
OVCAR-8 ovarian = test system: OVCAR-8 ovarian
OVCAR-5 ovarian = test system: OVCAR-5 ovarian
OVCAR-4 ovarian = test system: OVCAR-4 ovarian
SK-OV-3 ovarian = test system: SK-OV-3 ovarian
IGROV1 ovarian = test system: IGROV1 ovarian
OVCAR-3 ovarian = test system: OVCAR-3 ovarian
HS 578T breast = test system: HS 578T breast
NCI/ADR-RES ovarian = test system: NCI/ADR-RES ovarian
T-47D breast = test system: T-47D breast
BT-549 breast = test system: BT-549 breast
MDA-MB-435 melanoma = test system: MDA-MB-435 melanoma
MCF7 breast = test system: MCF7 breast
HCT-116 colon = test system: HCT-116 colon
HCC-2998 colon = test system: HCC-2998 colon
KM12 colon = test system: KM12 colon
SW-620 colon = test system: SW-620 colon

Measured: growth

O=S(=O)(c1ccc(NC(=S)NCc2cccnc2)cc1)N1CCCCC1
inactive: SR leukemia 49.1% | RPMI-8226 leukemia 36.2% | OVCAR-8 ovarian 110% | OVCAR-5 ovarian 59.8% | OVCAR-4 ovarian 95.6% | SK-OV-3 ovarian 79.3% | IGROV1 ovarian 62% | OVCAR-3 ovarian 82.3% | HS 578T breast 70.3% | NCI/ADR-RES ovarian 63.4% | T-47D breast 32.9% | BT-549 breast 73.4% | MDA-MB-435 melanoma 36.2% | MCF7 breast 54.7% | HCT-116 colon 26.2% | HCC-2998 colon 71.6% | KM12 colon 51.7%

Nc1nc(Cl)cc(Cl)n1
inactive: SR leukemia 93.6% | RPMI-8226 leukemia 114% | OVCAR-8 ovarian 112% | OVCAR-5 ovarian 103% | OVCAR-4 ovarian 112% | SK-OV-3 ovarian 91.1% | IGROV1 ovarian 100% | OVCAR-3 ovarian 111% | HS 578T breast 113% | NCI/ADR-RES ovarian 95.8% | T-47D breast 82% | BT-549 breast 102% | MDA-MB-435 melanoma 111% | SW-620 colon 109% | HCT-116 colon 90.1% | HCC-2998 colon 114% | KM12 colon 106%

C[n+]1cc2cc3c(cc2c2ccccc21)OCO3
inactive: SR leukemia 15.6% | RPMI-8226 leukemia 40.3% | OVCAR-8 ovarian 77.9% | OVCAR-5 ovarian 74% | OVCAR-4 ovarian 52.3% | SK-OV-3 ovarian 46% | IGROV1 ovarian 84.1% | OVCAR-3 ovarian 51.5% | HS 578T breast 42.1% | NCI/ADR-RES ovarian 106% | T-47D breast 39.8% | BT-549 breast 20% | SW-620 colon 56.5% | MCF7 breast 24.5% | HCT-116 colon 40.3% | HCC-2998 colon 54.7% | KM12 colon 12.9%

O=C(CCCl)OCCOc1ccccc1
inactive: SR leukemia 94.5% | RPMI-8226 leukemia 53.6% | OVCAR-8 ovarian 102% | OVCAR-5 ovarian 109% | OVCAR-4 ovarian 102% | SK-OV-3 ovarian 100% | IGROV1 ovarian 104% | OVCAR-3 ovarian 104% | HS 578T breast 98.8% | NCI/ADR-RES ovarian 106% | T-47D breast 96% | BT-549 breast 116% | SW-620 colon 107% | MCF7 breast 92.1% | HCT-116 colon 118% | HCC-2998 colon 108% | KM12 colon 102%

COc1ccc(C(=O)/C(=N/Nc2ccccc2)c2ccc(OC)cc2)cc1
inactive: SR leukemia 86% | RPMI-8226 leukemia 92.9% | OVCAR-8 ovarian 115% | OVCAR-5 ovarian 94.2% | OVCAR-4 ovarian 87.2% | SK-OV-3 ovarian 104% | IGROV1 ovarian 91.5% | OVCAR-3 ovarian 103% | HS 578T breast 102% | NCI/ADR-RES ovarian 97.5% | T-47D breast 87% | BT-549 breast 103% | MDA-MB-435 melanoma 94.1% | SW-620 colon 93.5% | HCT-116 colon 78.5% | HCC-2998 colon 95.2% | KM12 colon 90%

N#Cc1ccc(OC(=O)Nc2cc(Cl)cc(Cl)c2)cc1
inactive: OVCAR-4 ovarian 11.4% [100 µM] | IGROV1 ovarian 18% [100 µM]
active: SR leukemia -30.4% [100 µM] | RPMI-8226 leukemia -13% [100 µM] | OVCAR-8 ovarian 7.55% [100 µM] | OVCAR-5 ovarian 9.02% [100 µM] | SK-OV-3 ovarian -6.95% [100 µM] | OVCAR-3 ovarian 7.77% [100 µM] | HS 578T breast -11.5% [100 µM] | NCI/ADR-RES ovarian -4.12% [100 µM] | T-47D breast -12.2% [100 µM] | BT-549 breast -27.1% [100 µM] | MDA-MB-435 melanoma -9.08% [100 µM] | SW-620 colon 4.92% [100 µM] | MCF7 breast -25.7% [100 µM] | HCT-116 colon -62.7% [100 µM] | HCC-2998 colon -8.43% [100 µM] | KM12 colon -15% [100 µM]

C=CCNC(=S)N/C=C(/C(=O)c1ccccc1)c1ccccc1
inactive: SR leukemia 95.4% | RPMI-8226 leukemia 101% | OVCAR-8 ovarian 117% | OVCAR-5 ovarian 97.7% | OVCAR-4 ovarian 110% | SK-OV-3 ovarian 110% | IGROV1 ovarian 106% | OVCAR-3 ovarian 112% | HS 578T breast 103% | NCI/ADR-RES ovarian 104% | T-47D breast 99.4% | BT-549 breast 98.2% | MCF7 breast 97.6% | HCT-116 colon 115% | HCC-2998 colon 105% | KM12 colon 104%

CC1(C)CCC(C)(C)NC(=S)N1
inactive: SR leukemia 92.1% | RPMI-8226 leukemia 96.4% | OVCAR-8 ovarian 106% | OVCAR-5 ovarian 102% | OVCAR-4 ovarian 107% | SK-OV-3 ovarian 105% | IGROV1 ovarian 121% | OVCAR-3 ovarian 111% | HS 578T breast 109% | NCI/ADR-RES ovarian 108% | T-47D breast 98.5% | BT-549 breast 105% | MDA-MB-435 melanoma 111% | MCF7 breast 103% | HCT-116 colon 98.9% | HCC-2998 colon 109% | KM12 colon 99.1%

CCOC(=O)/C(O)=C(\C=N\C(=S)Nc1ccc(Cl)c(Cl)c1)C(=O)OCC
inactive: SR leukemia 85.7% | RPMI-8226 leukemia 80.1% | OVCAR-8 ovarian 92.5% | OVCAR-5 ovarian 91.8% | OVCAR-4 ovarian 60.2% | SK-OV-3 ovarian 81.6% | IGROV1 ovarian 101% | OVCAR-3 ovarian 100% | HS 578T breast 95.6% | NCI/ADR-RES ovarian 90.8% | T-47D breast 58.3% | BT-549 breast 100% | MDA-MB-435 melanoma 87.1% | MCF7 breast 81% | HCT-116 colon 101% | HCC-2998 colon 87.9% | KM12 colon 100%

CCOc1ccc(C(=O)O)cc1
inactive: SR leukemia 99.4% | RPMI-8226 leukemia 103% | OVCAR-8 ovarian 106% | OVCAR-5 ovarian 105% | OVCAR-4 ovarian 103% | SK-OV-3 ovarian 98.8% | IGROV1 ovarian 113% | OVCAR-3 ovarian 115% | HS 578T breast 95.3% | NCI/ADR-RES ovarian 105% | T-47D breast 100% | BT-549 breast 96.7% | SW-620 colon 99.7% | MCF7 breast 94% | HCT-116 colon 99% | HCC-2998 colon 104% | KM12 colon 112%

CC(=O)NCNC(C)=O
inactive: SR leukemia 85.3% | RPMI-8226 leukemia 97% | OVCAR-8 ovarian 98% | OVCAR-5 ovarian 105% | OVCAR-4 ovarian 110% | SK-OV-3 ovarian 113% | IGROV1 ovarian 113% | OVCAR-3 ovarian 120% | HS 578T breast 111% | NCI/ADR-RES ovarian 111% | T-47D breast 108% | BT-549 breast 100% | SW-620 colon 107% | HCT-116 colon 104% | HCC-2998 colon 113% | KM12 colon 117%

CCCC1OC(c2ccco2)OCC1CC (stereo not given)
inactive: SR leukemia 106% | RPMI-8226 leukemia 94.8% | OVCAR-8 ovarian 101% | OVCAR-5 ovarian 100% | OVCAR-4 ovarian 115% | SK-OV-3 ovarian 113% | IGROV1 ovarian 95.1% | OVCAR-3 ovarian 109% | HS 578T breast 118% | NCI/ADR-RES ovarian 107% | T-47D breast 103% | BT-549 breast 98.3% | MDA-MB-435 melanoma 108% | SW-620 colon 99.1% | HCT-116 colon 99% | HCC-2998 colon 101% | KM12 colon 103%

CC1CN(CCO)CC(C)O1 (stereo not given)
inactive: SR leukemia 103% | RPMI-8226 leukemia 111% | OVCAR-8 ovarian 107% | OVCAR-5 ovarian 93.1% | OVCAR-4 ovarian 99.7% | SK-OV-3 ovarian 96.9% | IGROV1 ovarian 103% | OVCAR-3 ovarian 106% | HS 578T breast 74.4% | NCI/ADR-RES ovarian 106% | T-47D breast 93% | BT-549 breast 108% | SW-620 colon 102% | HCT-116 colon 112% | HCC-2998 colon 119% | KM12 colon 101%

CC1CCC(C)(C)c2ccccc21 (stereo not given)
inactive: SR leukemia 107% | RPMI-8226 leukemia 117% | OVCAR-8 ovarian 105% | OVCAR-5 ovarian 92.4% | OVCAR-4 ovarian 98.2% | SK-OV-3 ovarian 101% | IGROV1 ovarian 98.4% | OVCAR-3 ovarian 114% | HS 578T breast 105% | NCI/ADR-RES ovarian 101% | T-47D breast 91.1% | BT-549 breast 105% | MDA-MB-435 melanoma 105% | HCT-116 colon 95.9% | HCC-2998 colon 96.9% | KM12 colon 106%

Oc1ccc(CCC2CCNc3ccccc32)cc1 (stereo not given)
inactive: SR leukemia 75.7% | RPMI-8226 leukemia 45.2% | OVCAR-8 ovarian 73.4% | OVCAR-5 ovarian 97.9% | OVCAR-4 ovarian 63.2% | SK-OV-3 ovarian 73.1% | IGROV1 ovarian 91.1% | OVCAR-3 ovarian 84.1% | HS 578T breast 91.8% | NCI/ADR-RES ovarian 74.7% | T-47D breast 63.9% | BT-549 breast 47.2% | SW-620 colon 97.2% | MCF7 breast 98.6% | HCT-116 colon 89.3% | HCC-2998 colon 102% | KM12 colon 88.4%

CC(=O)[C@@]1(O)CC[C@H]2[C@@H]3CC[C@@H]4CC(=O)CC[C@]4(C)[C@H]3[C@@H](O)C[C@@]21C
inactive: SR leukemia 87.9% | RPMI-8226 leukemia 97.9% | OVCAR-8 ovarian 101% | OVCAR-5 ovarian 91.7% | OVCAR-4 ovarian 111% | SK-OV-3 ovarian 82.7% | IGROV1 ovarian 103% | OVCAR-3 ovarian 109% | HS 578T breast 101% | NCI/ADR-RES ovarian 103% | T-47D breast 88.2% | BT-549 breast 102% | SW-620 colon 100% | MCF7 breast 93.6% | HCT-116 colon 107% | HCC-2998 colon 98.4% | KM12 colon 101%

CCNC(=O)Oc1ccc[nH]c1=O
inactive: SR leukemia 76.4% | RPMI-8226 leukemia 93.4% | OVCAR-8 ovarian 25.9% | OVCAR-5 ovarian 102% | OVCAR-4 ovarian 98.3% | SK-OV-3 ovarian 103% | IGROV1 ovarian 97.9% | OVCAR-3 ovarian 112% | HS 578T breast 95.2% | NCI/ADR-RES ovarian 102% | T-47D breast 86.1% | BT-549 breast 110% | MDA-MB-435 melanoma 103% | HCT-116 colon 108% | HCC-2998 colon 106% | KM12 colon 104%

CCC(/C=C\C(C)=O)CC
inactive: SR leukemia 101% | RPMI-8226 leukemia 97.6% | OVCAR-8 ovarian 103% | OVCAR-5 ovarian 104% | OVCAR-4 ovarian 86.5% | SK-OV-3 ovarian 110% | IGROV1 ovarian 115% | OVCAR-3 ovarian 122% | HS 578T breast 102% | NCI/ADR-RES ovarian 105% | T-47D breast 101% | BT-549 breast 103% | SW-620 colon 99% | MCF7 breast 105% | HCT-116 colon 97.3% | HCC-2998 colon 106% | KM12 colon 105%

O=C(CCl)Nc1ccccc1SCc1cc(Cl)cc2c1OCOC2
active: IGROV1 ovarian -43%
inactive: SR leukemia 31.9% | RPMI-8226 leukemia 94% | OVCAR-8 ovarian 75.4% | OVCAR-5 ovarian 101% | OVCAR-4 ovarian 47.7% | SK-OV-3 ovarian 80.8% | OVCAR-3 ovarian 26.1% | HS 578T breast 102% | NCI/ADR-RES ovarian 101% | T-47D breast 55.9% | BT-549 breast 71.9% | MDA-MB-435 melanoma 24.1% | SW-620 colon 87.1% | MCF7 breast 55.6% | HCT-116 colon 78.9% | HCC-2998 colon 99.1% | KM12 colon 96.8%
